The record followed here is PubChem BioAssay (NCATS).

“And” between values parts separate entries of the source, which are not always exact repeats. Equal values may be shown once. Inconclusive results are not listed. The source made the active and inactive calls. Unless noted, calls come from the whole dose curve; as a rule, active = well fitted curve in the direction sought with a large enough effect; inconclusive = small, poorly fitted or top-dose-only effect, or another doubt; inactive = no such curve, though single readings can be large; an effect the other way counts as inactive or inconclusive.

Experiment [1] concerns the target Alpha-galactosidase A (Homo sapiens) (UniProt P06280). The experiment in a line: Counterscreen for Glucocerebrosidase Inhibitors: qHTS Assay for Human alpha-Galactosidase at pH 4.5 (AID 992). Note: 0% is about no effect. The essentials:
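Read-out is 4-methylumbelliferone fluorescence (365 nm excitation, 440 nm emission) after a pH 10 NaOH/glycine stop. Reactions held 2 nM enzyme and 80 uM substrate at pH 4.5 for 20 min at room temperature.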

The target in experiment [2] is alpha-glucosidase (Oryza sativa, rice) (UniProt Q653V4). Put plainly: Counterscreen for Glucocerebrosidase Inhibitors: qHTS Assay for Rice alpha-Glucosidase at pH 5.0 (AID 997).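 Note: 0% = full activity with enzyme and -100% = basal without enzyme.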 Summed up: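 Rice alpha-glucosidase (4 nM final) with 400 uM 4-methylumbelliferyl-alpha-D-glucopyranoside in citrate buffer pH 5.0, 20 min at room temperature, stopped at pH 10; fluorescence 365/440 nm, compounds 0.7 nM–77 uM, AC50 from Hill fits.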

A short description of experiment [3]: qHTS Assay for Lipid Storage Modulators (AID 1519; calls by dose curve; for activity change, negative = inhibition: % is set by controls: 0 for no effect and ±100 for the full control effect). The note with it: Drosophila S3 cells, BODIPY lipid droplet/cell ratio, laser cytometry, cells loaded with oleic acid. Summed up: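 Cells seeded at 5,000 per well were treated with compounds over a concentration series and loaded with oleic acid (400 uM, as added). Lipid droplet fluorescence (488 nm excitation, 500-530 nm channel) was read by laser-scanning cytometry and normalized to 20 uM Triacsin C.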

Experiment [4] deals with DNA repair nuclease/redox regulator APEX1 (Homo sapiens) (UniProt P27695). The experiment in a line: qHTS Validation Assay for Inhibitors of the Human Apurinic/apyrimidinic Endonuclease 1 (APE1) (AID 1705;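 note: TAMRA fluorescence gain over two minutes as APE1 cuts a quenched THF abasic duplex; % is set by controls: 0 for no effect and ±100 for the full control effect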). Summed up:
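Substrate: 50 nM final fluorophore/quencher THF-abasic duplex. Enzyme preincubated with compounds 15 min, RT. Progress derived from fluorescence difference, third minus first kinetic read.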

The nature of experiment [5]: Counterscreen for APE1 Inhibitors: Fluorescent Dye Displacement Validation Assay (AID 1707).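 Note: plate controls were ThO with dsDNA and no compound for no effect and ThO without dsDNA for full effect.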 The essentials: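 ThO 250 nM + dsDNA 50 nM (THF abasic site, 5'-TAMRA), Tris-HCl pH7.5/50mM NaCl/2 mM MgCl2/0.01% Tween-20; compounds pin-transferred; ex 480/em 540 nm endpoint. Neutral = no compound; no-DNA ThO wells = negative control.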
[6] abbreviates: measured here: cell count channel max response.
[7] abbreviates: measured here: lipid channel max response.

DNA repair nuclease/redox regulator APEX1 (Homo sapiens), sequence (P27695 whole entry, looked up): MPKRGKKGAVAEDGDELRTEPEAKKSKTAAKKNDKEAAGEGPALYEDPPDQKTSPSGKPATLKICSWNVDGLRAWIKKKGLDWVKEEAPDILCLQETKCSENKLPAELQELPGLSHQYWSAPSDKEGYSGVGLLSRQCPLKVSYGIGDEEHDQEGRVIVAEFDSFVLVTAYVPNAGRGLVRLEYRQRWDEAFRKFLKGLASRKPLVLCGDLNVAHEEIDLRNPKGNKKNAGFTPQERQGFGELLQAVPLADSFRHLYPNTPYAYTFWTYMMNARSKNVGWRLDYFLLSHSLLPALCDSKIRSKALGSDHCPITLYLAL
Alpha-galactosidase A (Homo sapiens), sequence (P06280 whole entry, looked up): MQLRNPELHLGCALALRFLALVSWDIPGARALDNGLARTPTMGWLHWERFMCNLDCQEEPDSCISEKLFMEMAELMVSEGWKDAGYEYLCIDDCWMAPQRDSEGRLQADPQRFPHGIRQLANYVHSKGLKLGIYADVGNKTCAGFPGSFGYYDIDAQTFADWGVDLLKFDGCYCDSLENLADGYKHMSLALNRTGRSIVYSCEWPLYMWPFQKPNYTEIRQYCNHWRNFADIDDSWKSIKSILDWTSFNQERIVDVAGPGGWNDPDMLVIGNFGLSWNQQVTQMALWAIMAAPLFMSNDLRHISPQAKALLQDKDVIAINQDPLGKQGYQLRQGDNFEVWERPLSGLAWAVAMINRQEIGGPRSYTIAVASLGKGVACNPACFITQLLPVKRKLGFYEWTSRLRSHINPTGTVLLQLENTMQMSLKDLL

On to `CCO/C([O-])=N/c1c[n+](N2CCOCC2)no1`, for which the call in experiment [1] and in experiment [2] was inactive. The activity change, negative = inhibition is -2.6% (inactive) in experiment [3] (at 25.7 µM (top of the series)); 9.19% (inactive) and 0.351% (inactive) in experiment [3] (at 57.5 µM (top of the series)). In addition, the max response in experiment [3] (setting [6]) was -1.78% and -5.37% and -2.1%; in experiment [3] (setting [7]), -4.32% and 6.3% and -2.43%. Further, in experiment [4], the Potency result was “inactive”.
As for `CN(C)CC/C=C1\c2ccccc2COc2ccccc21`, the compound was called inactive in experiment [1], in experiment [2] and in experiment [5]. Further, the activity change, negative = inhibition in experiment [3] (at 25.7 µM (top of the series)) was 1.34% (inactive); in experiment [3] (at 57.5 µM (top of the series)) it was 2.32% (inactive). The max response in experiment [3] (setting [6]) is -10.6% and 12%; in experiment [3] (setting [7]) it was -7.69% and 14%. Moreover, in experiment [4], the Potency entry was “inactive”.
Turning to `Nc1c2c(nc3ccccc13)CCCC2O` (stereo not drawn), the activity change, negative = inhibition in experiment [3] (at 57.5 µM (top of the series)) was 0.679% (inactive) and 0.738% (inactive). The max response in experiment [3] (setting [6]) is 14.7% and -14.6%; in experiment [3] (setting [7]), 13.3% and -15.3%. The Potency entry in experiment [4] was “inactive”. Moreover, the compound was classed as inactive in experiment [5].
In the case of `O=C(O)CN(CCN(CC(=O)O)CC(=O)O)CCN(CC(=O)O)CC(=O)O`, the compound was called inactive in experiment [1], in experiment [2] and in experiment [5]. Moreover, the results for the activity change, negative = inhibition in experiment [3] (at 25.7 µM (top of the series)) and in experiment [3] (at 57.5 µM (top of the series)) were -4.98% (inactive) and 0.152% (inactive), respectively. Also, the max response is -17.8% and 39.9% in experiment [3] (setting [6]); -19.2% and 38.7% in experiment [3] (setting [7]). Also, the Potency result in experiment [4] is “inactive”.
With `NC(Cc1ccc(Cl)cc1)C(=O)O` (stereo not drawn), in experiment [3] (at 57.5 µM (top of the series)), the activity change, negative = inhibition was 7.45% (inactive). Further, the max response in experiment [3] (setting [6]) amounted to 16.7%; in experiment [3] (setting [7]) it was 25.4%. In addition, the Potency result in experiment [4] is “inactive”. For the same compound, in experiment [5], the call was inactive.
With `OC(CCN1CCCCC1)(c1ccccc1)C1CCCCC1` (stereo not drawn), in experiment [3] (at 57.5 µM (top of the series)), the activity change, negative = inhibition is 1.74% (inactive). The max response in experiment [3] (setting [6]) is -10.4%; in experiment [3] (setting [7]) it was -6.71%. Besides, in experiment [4], the Potency result is “inactive”. Also, the outcome in experiment [5] was inactive.
As for `CCN(CC)CCNC(=O)c1ccc(NC(C)=O)cc1`, the compound was called inactive in experiment [1], in experiment [2] and in experiment [5]. The activity change, negative = inhibition in experiment [3] (at 57.5 µM (top of the series)) was 5.92% (inactive) and 1.04% (inactive). The max response in experiment [3] (setting [6]) is -2.69% and -11.3%; in experiment [3] (setting [7]) it was 6.2% and -12.1%. The Potency result in experiment [4] is “inactive”.
For the compound `O=C(O)CN(CCOCCOCCN(CC(=O)O)CC(=O)O)CC(=O)O`, the compound was classed as inactive in experiment [1], in experiment [2] and in experiment [5]. Further, the activity change, negative = inhibition in experiment [3] (at 57.5 µM (top of the series)) is 0.929% (inactive). Besides, the figures for the max response in experiment [3] (setting [6]) and in experiment [3] (setting [7]) were -9.11% and -9.56%, respectively. In addition, the Potency result in experiment [4] is “inactive”.
As for `CCN1CCC[C@H]1CNC(=O)c1c(O)c(Cl)cc(Cl)c1OC`, the activity change, negative = inhibition in experiment [3] (at 57.5 µM (top of the series)) was 1.67% (inactive) and 3.44% (inactive). Further, the max response in experiment [3] (setting [6]) is 12.1% and 6.79%; in experiment [3] (setting [7]) it was 12.8% and 10.2%. Further, the Potency entry in experiment [4] was “inactive”. Also, the compound was classed as inactive in experiment [5].
For `O=C1NCN(c2ccccc2)C12CCN(CCCC(c1ccc(F)cc1)c1ccc(F)cc1)CC2`, the compound was called inactive in experiment [2] and in experiment [5]. In addition, the activity change, negative = inhibition in experiment [3] (at 25.7 µM (top of the series)) is -8.24% (inactive). Moreover, the figures for the max response in experiment [3] (setting [6]) and in experiment [3] (setting [7]) were -19.4% and -26.6%, respectively. Moreover, the Potency result in experiment [4] was “inactive”.
Regarding `CCCN(CCC)CCc1cccc2c1CC(=O)N2`, the compound was classed as inactive in experiment [1], in experiment [2] and in experiment [5]. In addition, in experiment [3] (at 57.5 µM (top of the series)), the activity change, negative = inhibition was 5.49% (inactive). For the same compound, the max response in experiment [3] (setting [6]) came to 9.72%; in experiment [3] (setting [7]), 11.6%.
With `COCC(=O)O[C@]1(CCN(C)CCCc2nc3ccccc3[nH]2)CCc2cc(F)ccc2[C@@H]1C(C)C`, the result in experiment [1], in experiment [2] and in experiment [5] was inactive. Also, the activity change, negative = inhibition in experiment [3] (at 57.5 µM (top of the series)) is -12.5% (inactive). Also, the max response in experiment [3] (setting [6]) is -3.1%; in experiment [3] (setting [7]), -16.1%. In experiment [4], the Potency result is “inactive”.
Regarding `Cc1ccc(=O)n(-c2ccccc2)c1`, the result in experiment [1], in experiment [2] and in experiment [5] was inactive. For the same compound, the activity change, negative = inhibition in experiment [3] (at 57.5 µM (top of the series)) was 1.81% (inactive). Further, the max response in experiment [3] (setting [6]) is 6.64%; in experiment [3] (setting [7]), 9.28%. In addition, the Potency entry in experiment [4] was “inactive”.
